Abeta yeast res: compounds reversing amyloid beta toxicity in yeast. yeast expressing A-beta42, growth rescue, OD600, 48 h; response scale: 0% DMSO, 100% iron-clioquinol control. Potency, µM (highest dose often 46.1 µM), actives largely listed as activators. 410,000 compounds, 0.063% hits. AID 1347071; further: nearly all actives have a fitted effect of over 55% in size
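Growth rescue measured by 600 nm absorbance after 48 h yeast culture at 30 C with compound. Values normalized between DMSO and an equimolar ferric chloride plus clioquinol control.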
aSyn rescue: inhibitors of alpha-synuclein toxicity in yeast; AID 652106; 370,000 compounds, 0.14% hits; Yeast expressing alpha-synuclein, growth rescue, BacTiter-Glo, 24 h; Potency, µM (titrated, usually from 46.1 µM), hits mostly activators; further: nearly all actives have a fitted effect of over 65% in size
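Rescue of yeast growth: cells expressing toxic alpha-synuclein, induced in galactose at OD600 0.02, incubated with compound 24 h at 30 C. ATP luminescence quantified growth; inhibitors of toxicity appear as activators.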
FUS suppressor: rescues growth of FUS-expressing yeast; Potency, µM (highest dose often 76.6 µM), most hits filed as activators; 390,000 compounds, 0.24% hits; S. cerevisiae FUS-expressing, growth rescue, OD600, 24 h; further: nearly all actives have a fitted effect of over 55% in size
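Absorbance at 600 nm, taken 24hr after compound addition, measured rescue of FUS-yeast growth at 30C. Induction used 2% galactose with seeding at OD 0.005. Controls: CP55940 from 92uM final, DMSO only.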
TDP-43 yeast inh: TDP-43 toxicity inhibition in yeast. TDP-43 expressing yeast growth rescue, BacTiter-Glo, 24 h. Potency, µM (top dose mostly 46.1 µM), most hits filed as activators. 410,000 compounds, 1.8% hits. AID 652104; further: nearly all actives have a fitted effect of over 50% in size
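Yeast cells expressing TDP-43 under galactose induction are exposed to compounds for 24 hr at 30 deg C. BacTiter-Glo luminescence measures growth, so protective compounds score as activators.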
Large screens that a line does not name were inactive. Hits are enriched below; roughly 2.1% of the tested compounds scored in any of these assays. The call rests on the fitted dose curve; in most records, active means well fitted curve in the direction sought with a large enough effect; inconclusive means small, poorly fitted or top-dose-only effect, or another doubt; inactive means no such curve, though single readings can be large; an effect the other way counts as inactive or inconclusive.

CN1C(=O)c2ccccc2N(C)C1c1cccs1 (stereo unspecified)	none
CCOC(=O)CSc1nnc(CCCCCN2C(=O)c3cccc4cccc(c34)C2=O)o1	none
O=C(Nc1nccs1)C(Br)C(Br)c1ccccc1 (stereo unspecified)	TDP-43 yeast inh 10µM
COc1ccc(S(=O)(=O)N2CCN(C(=O)c3ccco3)CC2)c(C)c1C	TDP-43 yeast inh 22µM
O=c1cc(CNc2ccc(Br)cc2)nc2sccn12	aSyn rescue inconclusive, TDP-43 yeast inh 20µM (no result: FUS suppressor)
COc1cccc(C(O)c2nc(-c3ccc(Cl)cc3)cs2)c1 (stereo unspecified)	Abeta yeast res inconclusive, TDP-43 yeast inh 12.6µM
COC(=O)[C@]12C[C@H](CC(=O)NCCc3ccccc3OC)C(=O)N(CCC3=CCCCC3)C1=C[C@H](C1CCCC1)O[C@@H]2C	none (no result: Abeta yeast res, aSyn rescue, TDP-43 yeast inh)
Nc1cc(N2CCCC2)c(Cl)cc1[N+](=O)[O-]	TDP-43 yeast inh 11µM
COc1ccc(-c2csc(N3CCN(c4cc(C)nc5ccccc45)CC3)n2)cc1OC	FUS suppressor inconclusive
CC(C)C[C@@H](CN1CCC[C@H]1CN1C(=O)C(=O)NC[C@@H]1Cc1ccc(O)cc1)N1C[C@H](Cc2ccccc2)N(CC2CCCCC2)C(=O)C1=O	none
Cc1sc2nc(CN3CCCCC3)nc(N3CCN(C(=O)c4ccco4)CC3)c2c1C	none
CCSc1nnc(NC(=O)CSc2nccn2-c2cc(C)cc(C)c2)s1	none
Cc1ccc(F)cc1-c1nc(NCC2CC2)nc2ccsc12	TDP-43 yeast inh 20µM
Cc1cc(-c2ccccc2)n2nc(C)c(C#N)c2n1	TDP-43 yeast inh 16µM
COc1ccc(NCc2ccc([N+](=O)[O-])s2)c(OC)c1	TDP-43 yeast inh 10µM (no result: FUS suppressor)
Clc1cccc(NCc2nnc(SCc3ccccc3)o2)c1	none
Clc1ccc(-c2csc(N/N=C/c3ccco3)n2)cc1	TDP-43 yeast inh 6.31µM
O=C(COC(=O)Cc1ccc(Br)cc1)Nc1ccc(Cl)cn1	Abeta yeast res inconclusive, TDP-43 yeast inh 11µM
CCN(C(=O)CSc1ccc2ccccc2n1)C1CCCCC1	TDP-43 yeast inh 22.4µM (no result: FUS suppressor)
CC(NS(=O)(=O)OCC(Cl)(Cl)Cl)c1ccc(Br)cc1 (stereo unspecified)	TDP-43 yeast inh 35µM
CCC(C)C(=O)N1CCc2cc(-c3csc(N)n3)ccc21 (stereo unspecified)	FUS suppressor inconclusive
COc1ccc([C@@H]2CC=C(C(=O)O)[C@H](c3ccc(F)cc3)N2S(=O)(=O)c2ccc(Cl)cc2)cc1	FUS suppressor inconclusive, TDP-43 yeast inh 14.1µM
CCOCCCNC(=O)C(NC(=O)Cc1cccs1)c1ccc(C)cc1 (stereo unspecified)	none
COc1ccc(OC)c(C2C/C(=N/O)C(C)C(c3cc(OC)ccc3OC)N2)c1 (stereo unspecified)	none (no result: TDP-43 yeast inh)
COc1ccc(C(CNC(=O)c2oc3cc(C)c(C)cc3c2C)N2CCCCC2)cc1 (stereo unspecified)	none
Cc1ccc(NC(=O)COc2ccc(Cl)cc2Cl)cc1S(=O)(=O)N1CCOCC1	TDP-43 yeast inh 14µM
Cc1cc(Nc2cccc(Cl)c2)nc2ccc(NC(=O)Cc3ccc(Cl)cc3)cc12	FUS suppressor inconclusive, TDP-43 yeast inh inconclusive (no result: aSyn rescue)
O=c1c2ccc([N+](=O)[O-])cc2ncn1CCOc1ccc(Cl)cc1	TDP-43 yeast inh 25.1µM
Clc1cccc(CNc2ccn3nc(-c4ccco4)cc3n2)c1	aSyn rescue inconclusive, TDP-43 yeast inh 15.8µM
Cc1ccc(C2=CC(c3ccccc3)n3ncnc3N2)c(C)c1 (stereo unspecified)	Abeta yeast res inconclusive, TDP-43 yeast inh inconclusive
COc1ccc(CNC2CCCc3ccccc32)c(OC)c1 (stereo unspecified)	none
CC(=O)c1ccc2noc(-c3ccccc3)c2c1	none
O=[N+]([O-])C1C(c2ccccc2)=NOC1c1ccccc1O (stereo unspecified)	TDP-43 yeast inh 18µM
Cc1cccc(C(=O)O/N=C(\N)Cc2ccc([N+](=O)[O-])cc2)c1	none
Cc1ccccc1N1CC(c2nc3ccccc3n2CCC2CCCCC2)CC1=O (stereo unspecified)	FUS suppressor inconclusive, TDP-43 yeast inh 22.4µM (no result: aSyn rescue)
O=C(C1CCN(S(=O)(=O)c2ccc(Cl)s2)CC1)N1CCN(c2ccccc2)CC1	TDP-43 yeast inh 14µM (no result: FUS suppressor)
O=C1N(Cc2ccccc2)c2ccccc2C1(O)c1c[nH]c2ccccc12 (stereo unspecified)	none (no result: aSyn rescue)
Cn1cnnc1SC/C(O)=C(\C#N)c1nc2ccccc2[nH]1	none
COc1cccc2cc(-c3nc4ccccc4o3)c(=O)oc12	aSyn rescue 3.16µM, TDP-43 yeast inh 3.16µM
O=C(c1cccc([N+](=O)[O-])c1)N1CCN(c2cccc(Cl)c2)CC1	none (no result: FUS suppressor)
